Reference: PubChem BioAssay (NCI)
This is part of a sample that, as a whole, favours compounds with a hit. Of some 83,000 tested, about 20% had one in any assay.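 A percent growth of 40 corresponds to 60% growth inhibition; 0 means no net growth; -100 means all cells died. Active threshold: below 10.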 Activity calls are given as the source filed them.

Legend:
Assay in all cases: NCI-60 one-dose screen, 48 h (100 = growth as untreated, 0 = no growth, -100 = all killed)
Conditions in all cases: 10 µM unless noted
[1] = system: T-47D breast
[2] = system: BT-549 breast
[3] = system: MDA-MB-435 melanoma
[4] = system: SW-620 colon
[5] = system: MCF7 breast
[6] = system: HCT-116 colon
[7] = system: HCC-2998 colon
[8] = system: KM12 colon

Measured: growth

COc1cccc(-c2cc(-c3ccc(Nc4nc(Nc5ccc(Cl)cc5)nc(Nc5ccc(Cl)cc5)n4)cc3)nc(N)c2C#N)c1
active: [1] -30.3% | [2] -30.1% | [3] -5.12% | [4] -39.7% | [6] 6.35% | [7] -29.9%
inactive: [5] 28.5% | [8] 46.7%

COC(=O)c1ccc(-n2cc(CCCOS(=O)(=O)c3ccc(F)cc3)nn2)cc1
inactive: [1] 97.9% | [2] 101% | [3] 97.3% | [4] 100% | [5] 92.1% | [6] 99.6% | [7] 110% | [8] 100%

Nc1ncc(-c2ccc3ncnc(N4CCc5cc(F)c(Cl)cc54)c3c2)cc1C=O
active: [1] 7.88% | [2] 9.08% | [3] 0.36%
inactive: [4] 37.9% | [5] 11.8% | [6] 36.6% | [7] 21.2% | [8] 39.2%

C#Cc1cccc(Nc2nc(Cl)nc3cc(NC(=O)CCl)ccc23)c1
active: [1] -44.7% | [2] -89.3% | [3] -76.7% | [4] -77.8% | [5] -49.5% | [6] -90.1% | [7] -84% | [8] -62.5%

O=C1C(c2c(O)[nH]c3ncccc23)=Nc2ccccc21
inactive: [1] 48.4% | [2] 70.6% | [3] 92.9% | [4] 102% | [5] 41% | [6] 48.5% | [7] 25.3% | [8] 69.5%

CN1CCN(Cc2ccc(NC(=O)c3cc(C#Cc4cnc(N)c5ncccc45)n(C)n3)cc2C(F)(F)F)CC1
inactive: [1] 101% | [2] 117% | [3] 102% | [4] 88.1% | [5] 39.7% | [6] 96.1% | [7] 128% | [8] 87.8%

COC(=O)c1sc(-c2ccc(C)cc2)cc1O
inactive: [1] 102% | [2] 107% | [3] 91.9% | [4] 103% | [5] 96.4% | [6] 96.6% | [7] 94.7% | [8] 95.8%

CC(Cc1cccc2ccccc12)C(N)=O (stereo unspecified)
inactive: [1] 105% | [2] 105% | [3] 98.9% | [4] 108% | [5] 93% | [6] 106% | [7] 106% | [8] 110%

Cc1ccc(S(=O)(=O)N(CCC(=O)O)c2ccccc2)cc1
inactive: [1] 100% | [2] 93.2% | [3] 107% | [4] 104% | [5] 91.8% | [6] 95.1% | [7] 112% | [8] 98.9%

C/C(=N\NC(=O)c1ccc(C(C)(C)C)cc1)c1ccc(O)cc1O
active: [5] 4.92% | [7] 8.71%
inactive: [1] 24.4% | [2] 31.2% | [3] 27.7% | [4] 29.9% | [6] 18.5% | [8] 22.8%

COc1ccc(/C=N/NC(=O)Cn2nnc3ccccc32)cc1
inactive: [1] 92.1% | [2] 107% | [3] 98.2% | [4] 92.9% | [5] 86.4% | [6] 93.7% | [7] 116% | [8] 90.7%

O=C(OCC(O)(CO)C(=O)NC12CC3CC(CC(C3)C1)C2)c1ccc(Cl)cc1 (stereo unspecified)
inactive: [1] 88.9% | [2] 102% | [3] 101% | [4] 103% | [5] 91.6% | [6] 99.8% | [7] 106% | [8] 103%

O=C1CCc2c(sc3[nH]c(=S)n(-c4cc(C(F)(F)F)cc(C(F)(F)F)c4)c(=O)c23)C1
inactive: [4] 18.5%
active: [1] -34.6% | [2] 3.75% | [3] 7.15% | [5] 0.882% | [6] 3.29% | [7] -49.1% | [8] -70.2%

CCOC(=O)c1ccc2c(c1)[n+](=O)c(C(C)=O)c(C(F)(F)F)n2[O-]
active: [1] -26.1% | [2] -44.9% | [3] 2.85% | [4] -0.801% | [5] -6.41% | [6] -38.9% | [7] -17.1% | [8] -85.5%

COC(=O)c1nc(-c2ccc(C)cc2)oc1N1CCOCC1
inactive: [1] 87.3% | [2] 87.1% | [3] 103% | [4] 99.7% | [5] 83% | [6] 97.8% | [7] 104% | [8] 104%

CS(=O)(=O)c1cccc(Nc2ncc3cc(-c4ccccc4Cl)ccc3n2)c1
active: [3] -28.3% | [6] -5.46%
inactive: [1] 11.1% | [2] 10.3% | [4] 15.7% | [5] 21.4% | [7] 33.3% | [8] 21.5%

O=C(Nc1ccccc1CNc1nc(Nc2ccc(OCCN3CCCC3)cc2)ncc1Cl)NC1CCCCC1
active: [3] -83.9%
inactive: [1] 100% | [2] 83.7% | [4] 87.7% | [5] 55.2% | [6] 90.9% | [7] 95.5% | [8] 71.5%

CCCS(=O)(=O)Nc1cccc(Nc2ncnc3cc(NC(=O)CCl)ccc23)c1Cl
active: [1] -41.8% | [2] -68.2% | [3] -46.9% | [4] -33.6% | [5] -13% | [6] -27.9% | [7] 4.99% | [8] -32.2%

CC(C)c1nc(N(C)S(C)(=O)=O)nc(-c2ccc(F)cc2)c1/C=C/C(=O)C[C@@H](O)CC(=O)O
inactive: [1] 101% | [2] 94.2% | [3] 103% | [4] 108% | [5] 97.2% | [6] 91.1% | [7] 98.2% | [8] 97.1%

CC(C)CCc1nc2ccc(NCc3ccc(OCCN4CCC(C)CC4)cc3)cc2[nH]1
inactive: [1] 97% | [2] 77.1% | [3] 89.2% | [4] 89.3% | [5] 62.3% | [6] 65.1% | [7] 42.7% | [8] 87.6%

CCN(CC)CCCC(Nc1c2ccc(Cl)cc2nc2ccc(OC)cc12)c1ccncc1 (stereo unspecified)
inactive: [1] 113% | [2] 94.6% | [3] 93% | [4] 61.9% | [5] 61.2% | [6] 60.8% | [7] 71% | [8] 69.1%

COc1ccc(NC(=O)CSc2oc(-c3ccccc3)nc2S(=O)(=O)c2ccc(Cl)cc2)c(OC)c1
inactive: [1] 60.5% | [2] 61.7% | [3] 86.6% | [4] 81.7% | [5] 73.8% | [6] 41.6% | [7] 83.5% | [8] 71.9%

O=C1c2cccnc2C(=O)c2c1c(C(=O)OCCCN1CCOCC1)c1ccccn21
active: [1] 4.62% | [2] -38.7% | [3] -32.4% | [4] -39.3% | [5] -38.7% | [6] -49.6% | [7] 7.61%
inactive: [8] 15.7%

COc1ccccc1/C=C/C1=C(C)CCC(c2ccccc2OC)C1C (stereo unspecified)
active: [2] -16.3% | [3] -3.28% | [5] 7.88% | [6] 2.8% | [7] -12.5% | [8] 6.67%
inactive: [1] 61.9% | [4] 18.2%

C[C@H]1c2ccccc2CN1CCCOc1cc2c(cc1OCC1CC1)C1(CCCC1)C(N)=N2
active: [1] 0.245% | [6] 7.48% | [7] -55.3%
inactive: [2] 78% | [3] 36.4% | [4] 15% | [5] 22.5% | [8] 49.6%

Cc1c(N2CCCCC2)[nH]c2ccccc12
inactive: [1] 110% | [2] 121% | [3] 103% | [4] 100% | [5] 111% | [6] 105% | [7] 113% | [8] 113%

Cc1ccc2nc(/C=C/c3ccc(N(C)C)cc3)cc(C)c2c1
inactive: [1] 34.7% | [2] 32.3% | [4] 10.9% | [5] 10.1% | [6] 22.8% | [7] 63.9% | [8] 21.5%
active: [3] -5.17%

O=C(N/N=C/c1ccccc1Cl)c1ccccc1Nc1ccnc(C(F)(F)F)c1
active: [1] -14.3% | [5] 9.9% | [7] -20.7%
inactive: [2] 15.7% | [3] 14.6% | [4] 16.6% | [6] 13.3% | [8] 10.4%

CNC1=C([N+](=O)[O-])C(c2ccc(OC)cc2)C(C#N)=C(c2ccc[nH]2)O1 (stereo unspecified)
inactive: [1] 100% | [2] 101% | [3] 96% | [4] 104% | [5] 86.4% | [6] 99% | [7] 100% | [8] 114%

COc1nc2ccccc2cc1/C=C1/C=C(c2ccccc2)NC1=O
inactive: [1] 37.3% | [2] 51.4% | [5] 24.2% | [6] 12.7% | [7] 80.6% | [8] 31.5%
active: [3] -12.5%

Nc1nc(=O)n([C@H]2CC=C(CO)O2)cc1F
inactive: [1] 98.6% | [2] 114% | [3] 97.8% | [5] 95.8% | [6] 108% | [7] 104% | [8] 103%
